From PubChem BioAssay (NCI)
Compounds without any hit were thinned out: in the full panel of roughly 79,000, 15% have a hit. Active and inactive are the calls of the source. Rule as the data show it: active = growth inhibition above about 70%; inactive = the rest.

assay: NCI Yeast Anticancer Drug Screen. Data for the rad50 strain (AID 155);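 also: 0% = growth of vehicle-only cultures of the same strain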; conditions: S. cerevisiae rad50 strain growth inhibition; at 50.0 µM; active compounds read high
Procedure, shortened: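 Genetically altered yeast (DNA repair pathway); compound treatment; growth inhibition vs vehicle ctrl.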

With `O=P(Oc1ccccc1)(Oc1ccccc1)C(O)c1ccccc1` (stereo not given) as the molecule, how does the growth inhibition read?
The growth inhibition was 11.2% (inactive).

With `CNC(=O)C(Cl)Cl` as the molecule, how does the growth inhibition read?
Its growth inhibition is 12.8% (inactive).

With `CCOC(=O)CC(Br)C(=O)CBr` (stereo not given) as the molecule, how does the growth inhibition read?
Its growth inhibition is -9.15% (inactive).

For `CC(C)C1NC(C(C)C)N2C(C(C)C)N12` (stereo not given), which growth inhibition is on record?
The growth inhibition was -0.05% (inactive).

With `O=[C-]C(F)(F)F.[C-]#[O+].[C-]#[O+].[C-]#[O+].[Mo].[c-]1[c-][c-][cH-][c-]1` as the molecule, how does the growth inhibition read?
The growth inhibition was 5.2% (inactive).

With `COc1ccc2ccc([Se]c3ccc4ccc(OC)cc4c3)cc2c1` as the molecule, how does the growth inhibition read?
Its growth inhibition is -1.25% (inactive).

Which growth inhibition does the source give for `Nc1cccc2c1Cc1cc([N+](=O)[O-])ccc1-2` here?
The growth inhibition was 8.1% (inactive).

For `CN(C)CCNC(=O)c1ccc(N(CCCl)CCCl)c([N+](=O)[O-])c1[N+](=O)[O-]`, which growth inhibition is on record?
Its growth inhibition is 36.4% (inactive).

With `O=S(=O)(O)C(Br)(Br)Br` as the molecule, how does the growth inhibition read?
The growth inhibition was 29.4% (inactive).

Which growth inhibition does the source give for `FC(F)(F)C(OP(OC(C(F)(F)F)C(F)(F)F)OC(C(F)(F)F)C(F)(F)F)C(F)(F)F` here?
Its growth inhibition is 27.4% (inactive).

With `CCCCCCCCCCCCCCCC(=O)[O][Hg][c]1ccccc1` as the molecule, how does the growth inhibition read?
The growth inhibition was 97.6% (active).

Which growth inhibition does the source give for `O=[N+]([O-])c1ccc(OCc2ccc(S(=O)(=O)F)cc2Cl)c(Cl)c1` here?
The growth inhibition was 1.45% (inactive).

Which growth inhibition does the source give for `Oc1ccc(Nc2ncnc3nc[nH]c23)cc1CN(CCCl)CCCl` here?
Its growth inhibition is -5.85% (inactive).

For `CCOC(=O)C[S][Sn]([Cl])([Cl])[S]CC(=O)OCC`, which growth inhibition is on record?
The growth inhibition was 0.6% (inactive).

With `CCCn1cc2c3c(cccc31)[C@H]1C[C@@H](C)CN(C)[C@@H]1C2` as the molecule, how does the growth inhibition read?
The growth inhibition was 49.4% (inactive).

For `CC(C)c1cccc(C(C)C)c1NC(=O)/C(CC(=O)CC(c1ccccc1)c1c(O)c2ccccc2oc1=O)=N/O` (stereo not given), which growth inhibition is on record?
Its growth inhibition is -45.5% (inactive).

With `O=C(Nc1ccc(S(=O)(=O)F)cc1)/C(=C\c1ccc([N+](=O)[O-])cc1)c1cccc(Cl)c1` as the molecule, how does the growth inhibition read?
The growth inhibition was 12.4% (inactive).

Which growth inhibition does the source give for `O=C(Nc1c(O)[nH]c(=S)[nH]c1=O)c1ccco1` here?
Its growth inhibition is -24.1% (inactive).

For `Cc1cc(S(=O)(=O)F)ccc1NC(=O)NCc1ccc([N+](=O)[O-])cc1`, which growth inhibition is on record?
Its growth inhibition is 2.75% (inactive).

Which growth inhibition does the source give for `N#CC[CH2][Sn]([I])([c]1ccccc1)[c]1ccccc1` here?
The growth inhibition was 98.2% (active).

For `CCOP(=O)(O)OCC.[Y]`, which growth inhibition is on record?
The growth inhibition was 13.6% (inactive).

With `C1CCN2CC3CONC3C2C1` (stereo not given) as the molecule, how does the growth inhibition read?
Its growth inhibition is -11.3% (inactive).

Which growth inhibition does the source give for `CCOP(=O)(OCC)/C(C#N)=C/C=C/c1ccco1` here?
The growth inhibition was 2.65% (inactive).

With `CCOP(=S)(OCC)S/C(C(=O)NC)=C(/C)O` as the molecule, how does the growth inhibition read?
Its growth inhibition is 64.2% (inactive).

For `O=C1NN2CCCN=C2c2cnccc21`, which growth inhibition is on record?
The growth inhibition was -12.3% (inactive).

With `COc1cc(O)c2c(O)c3c(=O)cc(C)oc3cc2c1` as the molecule, how does the growth inhibition read?
Its growth inhibition is -9.75% (inactive).

With `COC1C(O)CC(OC2CC(Oc3cc4cc5c(c(O)c4c(O)c3C)C(=O)[C@@H](OC3CC(OC4CC(OC6CC(C)(O)C(OC(C)=O)C(C)O6)C(O)C(C)O4)C(O)C(C)O3)[C@H]([C@H](OC)C(=O)[C@@H](O)[C@@H](C)O)C5)OC(C)C2OC(C)=O)OC1C` (stereo not given in full) as the molecule, how does the growth inhibition read?
The growth inhibition was 12.7% (inactive).

Which growth inhibition does the source give for `Cc1cccc2c1[se]c1ccccc12` here?
Its growth inhibition is -11.5% (inactive).

Which growth inhibition does the source give for `O=N[O-].[Co].[NH-]CC[NH-].[NH-]CC[NH-].[NH2-]` here?
The growth inhibition was 5.35% (inactive).

Which growth inhibition does the source give for `CN1C(=O)c2ccccc2NC(=O)C12O[C@@H]2c1ccccc1` (stereo not given in full) here?
Its growth inhibition is 0.05% (inactive).

With `CCC(C)(C)C(=O)Nc1cccc(OC(=O)NC)c1` as the molecule, how does the growth inhibition read?
The growth inhibition was 2.1% (inactive).

For `CCNc1ccc([N+](=O)[O-])cc1[N+](=O)[O-]`, which growth inhibition is on record?
The growth inhibition was 11.3% (inactive).

With `COc1cc(N=Nc2ccc([N+](=O)[O-])cc2)c([OH+]C)cc1[N+]#N.COc1cc(N=Nc2ccc([N+](=O)[O-])cc2)c([OH+]C)cc1[N+]#N.[Cl][Zn][Cl]` as the molecule, how does the growth inhibition read?
Its growth inhibition is 7% (inactive).

With `O=C(Nc1cc(Cl)c(Cl)cc1Cl)C(=O)C1C(=O)NC(=S)NC1=O` as the molecule, how does the growth inhibition read?
The growth inhibition was 0.35% (inactive).

For `COS(=O)(=O)c1ccc(C)cc1`, which growth inhibition is on record?
The growth inhibition was 24.2% (inactive).

Which growth inhibition does the source give for `COc1ccc(C(CC(=O)O)CC(=O)N(CCCl)CCCl)cc1C` (stereo not given) here?
Its growth inhibition is 64% (inactive).

Which growth inhibition does the source give for `CC(C)(C)N1OC1c1cccc(Cl)c1` (stereo not given) here?
Its growth inhibition is 29.6% (inactive).

For `CCCCCCCCCCC(O)[C@H]1CCC(C2CC[C@H]([C@H](O)CCCCCCCCCCC(O)CC3=CC(C)OC3=O)O2)O1` (stereo not given in full), which growth inhibition is on record?
Its growth inhibition is 2.15% (inactive).

For `Nc1ccc(CCc2ccc(S(=O)(=O)F)cc2)cc1`, which growth inhibition is on record?
Its growth inhibition is 94.8% (active).

Which growth inhibition does the source give for `O=[N+]([O-])c1cccc([As](=O)(O)c2ccc(O)c([N+](=O)[O-])c2)c1` here?
The growth inhibition was 5.6% (inactive).
